Measured values as given in PubChem BioAssay (NCI).
The panel holds about 83,000 compounds, 20% with a hit somewhere; the sample as a whole holds those more often.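 Growth was measured after 48 h exposure to one concentration of compound in 96-well plates. Values under 10 count as active.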 Calls of active or inactive are those of the source.

Each compound was assayed on HT29 colon (assay: NCI-60 one-dose screen, 48 h (100 = growth as untreated, 0 = no growth, -100 = all killed)). Details: 10 µM unless noted.

| Compound | growth |
| --- | --- |
| C[C@@H]1CC2C3C[C@H](F)C4=CC(=O)C=C[C@]4(C)[C@@]3(F)[C@@H](O)C[C@]2(C)[C@@]1(O)C(=O)CO (some centres undefined) | 102% (inactive) |
| CCCCCn1ncc(-c2c(O)c(O)cc3c(O)c(-c4c(C)cc5c(-c6cnn(CCCCC)n6)c(O)c(O)cc5c4O)c(C)cc23)n1 | -20.9% (active) |
| COc1ccc(NC(=O)COCCOCCNC[C@@H]2C(=O)O[C@H]3[C@H]2CC/C(COC(=O)OC/C2=C/CC[C@@]4(C)O[C@H]4[C@H]4OC(=O)[C@@H](CN(C)C)[C@@H]4CC2)=C\CC[C@@]2(C)O[C@@H]32)c(O)c1C(N)=O | 14% (inactive) |
| Cc1cc(C)c(O)c(C(=O)CC(Br)C(=O)O)c1 (centres undefined) | 99.1% (inactive) |
| COc1ccc(-c2[nH]c3ccccc3c2/C=C(\C#N)S(=O)(=O)c2ccccc2)cc1 | 12.6% (inactive) |
| NC(=NCCCOc1ccc(F)cc1)Nc1ccc(Cl)c(Cl)c1 | 31.7% (inactive) |
| O=C(N/N=C/c1ccccc1O)c1ccccc1O | 72.9% (inactive) |
| NC(=S)NNC1CCCCC1 | 94.4% (inactive) |
| CCN1CCN(Cc2ccc(NC(=O)Nc3cccc(-n4ccc5c(NC(=O)c6ccccc6)nccc54)c3)cc2C(F)(F)F)CC1 | 75.1% (inactive) |
| CN(C)c1ccc(/C=c2\s/c(=C\C(=O)C(C)(C)C)[nH]c2=O)cc1 | 91% (inactive) |

These compounds were tested on SNB-75 CNS in the same assay as above. Details: 10 µM unless noted.

| Compound | growth |
| --- | --- |
| CCCCC(=O)Nc1nc2ccc(SCCC)cc2s1 | 33.2% (inactive) |
| CC(C)(C)C(=O)/C=c1/[nH]c(=O)/c(=C/c2ccccc2O)s1 | 66.5% (inactive) |
| CC[C@@]1(O)C(=O)OCc2c1cc1n(c2=O)Cc2c-1nc1ccccc1c2/C=N/OC(C)(C)C | 0.198% (active) |
| COc1ccc(OC)c(NCC(=O)n2nc(/C=C\c3ccc(O)c(OC)c3)cc2/C=C\c2ccc(O)c(OC)c2)c1 | 25.5% (inactive) |
| O=C1OC(=O)C2C3CC(c4ccccc43)C12 (centres undefined) | 89.4% (inactive) |
| COc1ccc2c(c1)OC(N)=C(C#N)C2c1ccc(F)cc1 (centres undefined) | 8.49% (active) |
| S=C=NP1(N=C=S)=NP(N=C=S)(N=C=S)=NP(N=C=S)(N=C=S)=NP(N=C=S)(N=C=S)=N1 (centres undefined) | 80.7% (inactive) |
| COc1cc(-c2nc(N)n(CC(=O)Nc3ccc(/C(C)=N\O)cc3)n2)cc(OC)c1OC | 74.1% (inactive) |
| COc1cc2ncnc(Oc3ccc(NC(=O)Nc4ccc(CN5CCOCC5)c(C(F)(F)F)c4)c4ccccc34)c2cc1OC | 46% (inactive) |
| COc1ccc(-c2c(C#N)cnc(N)c2-c2nc3cc(C)c(C)cc3[nH]2)cc1 | 84.2% (inactive) |
| c1ccc(CNCCN(CCNCc2ccccn2)Cc2ccc3ccccc3c2)nc1 | 21.2% (inactive) |
| C=C1C(=O)O[C@H]2[C@H]1CC/C(C(=O)Nc1ccc(OC)c(C(N)=O)c1O)=C\CC[C@@]1(C)O[C@@H]21 | 88.5% (inactive) |
| Cc1ccc2oc(=O)cc(C3C(C#N)=C(N)Oc4c3ccc3ccccc43)c2c1 (centres undefined) | 67.5% (inactive) |
| COc1ccc(-c2nn(-c3ccc(NC(=O)c4cc(C(F)(F)F)cc(C(F)(F)F)c4)cc3)cc2-c2ccncc2)cc1Cl | 72.5% (inactive) |
| Cc1cccc(NCS(=O)(=O)O)c1 | 106% (inactive) |
| O=C(O)c1ccccc1C(=O)c1ccc(I)cc1 | 98.1% (inactive) |
| CC1(C)CC(=O)C2=C(C1)OC1=C(C(=O)CC(C)(C)C1)C2c1ccc(OCc2cn(-c3ccc(F)cc3F)nn2)cc1 | 104% (inactive) |
| CC(C)(CCN=C(N)Nc1ccccn1)c1ccc(C(F)(F)F)cc1 | 48.3% (inactive) |
| CC(=O)c1cc2c(c(O)c1C)C(=O)C(=O)c1c(O)cccc1-2 | -98.2% (active) |
| O=C(Nc1ccc(F)cc1)Nc1ccc(Cl)c([N+](=O)[O-])c1 | 46.7% (inactive) |

| Compound | growth |
| --- | --- |
| C#C[C@H](O)/C=C/CCCCCCC#C[C@H](O)CC[C@@H](O)C#CCCCCCC/C=C/[C@@H](O)C#C | 85.1% (inactive) |
| O=C(Nc1ccc(-n2cc(-c3ccncc3)c(-c3ccc(O)c(Cl)c3)n2)cc1)c1ccc(Cl)c(C(F)(F)F)c1 | 59.7% (inactive) |
| Cc1nccc2c3ccc(OCc4cn(Cc5ccc(Br)cc5)nn4)cc3n(CCCc3ccccc3)c12 | 42.3% (inactive) |
| NCC(=O)NS(=O)(=O)OC[C@H]1O[C@@H](n2cnc3c(N)ncnc32)[C@H](O)[C@@H]1O | -6.72% (active) |
| C[C@H]1C=C(C[C@@H](O)CC#CC#CCCCCC[C@@H](O)[C@H]2CCC(=O)O2)C(=O)O1 | 118% (inactive) |
| CN1CCN(C(=O)/C=C/c2ccc([N+](=O)[O-])o2)CC1 | 95.2% (inactive) |
| OCc1cnccc1NC12CC3CC(CC(C3)C1)C2 | 105% (inactive) |
| Nc1nccc(=S)[nH]1 | 94% (inactive) |
| COc1cc(C(=O)N2CCN(C(=O)c3cc(OC)c(OCc4ccccc4)cc3N)CC2)c(N)cc1OCc1ccccc1 | 108% (inactive) |
| C[C@@H]1CC2C3C[C@H](F)C4=CC(=O)C=C[C@]4(C)[C@@]3(F)[C@@H](O)C[C@]2(C)[C@@]1(O)C(=O)CO (some centres undefined) | 132% (inactive) |
| CCCCCn1ncc(-c2c(O)c(O)cc3c(O)c(-c4c(C)cc5c(-c6cnn(CCCCC)n6)c(O)c(O)cc5c4O)c(C)cc23)n1 | 34.2% (inactive) |
| COc1ccc(NC(=O)COCCOCCNC[C@@H]2C(=O)O[C@H]3[C@H]2CC/C(COC(=O)OC/C2=C/CC[C@@]4(C)O[C@H]4[C@H]4OC(=O)[C@@H](CN(C)C)[C@@H]4CC2)=C\CC[C@@]2(C)O[C@@H]32)c(O)c1C(N)=O | 84.1% (inactive) |
| Cc1cc(C)c(O)c(C(=O)CC(Br)C(=O)O)c1 (centres undefined) | 102% (inactive) |
| COc1ccc(-c2[nH]c3ccccc3c2/C=C(\C#N)S(=O)(=O)c2ccccc2)cc1 | 33.1% (inactive) |
| NC(=NCCCOc1ccc(F)cc1)Nc1ccc(Cl)c(Cl)c1 | 57.8% (inactive) |
| O=C(N/N=C/c1ccccc1O)c1ccccc1O | 78.3% (inactive) |
| NC(=S)NNC1CCCCC1 | 91.5% (inactive) |
| CCN1CCN(Cc2ccc(NC(=O)Nc3cccc(-n4ccc5c(NC(=O)c6ccccc6)nccc54)c3)cc2C(F)(F)F)CC1 | 80.2% (inactive) |
| CN(C)c1ccc(/C=c2\s/c(=C\C(=O)C(C)(C)C)[nH]c2=O)cc1 | 94.3% (inactive) |
